The list is not random: actives were taken first. Their share in the collection is about 11%.
Sm TGR inh = S. mansoni TGR enzyme inhibition | purified TGR, DTNB reduction, TNB absorbance 405 nm | Potency, µM (doses to about 114 µM), actives largely listed as inhibitors | 360,000 tested, 3% active | AID 485364; also: nearly all actives have a fitted effect of over 60% in size
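First, TGR (20 nM dispensed) and NADPH were mixed with compound. Second, a 15 min room-temperature incubation followed. Third, further NADPH and then DTNB were added to start the reaction. Finally, TNB absorbance was monitored kinetically.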
Pf growth 48h = inhibits P. falciparum growth in the first generation, 48 h. P. falciparum luciferase growth in erythrocytes, 48 h. Potency, µM (titrated, usually from 28.7 µM), hits mostly inhibitors. 310,000 tested, 5.9% active
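In quantitative HTS format, infected erythrocytes bearing luciferase-reporter parasites were treated for a single generation at 37 C. Luminescence after adding detection reagent served as the growth measure.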
NS1 inh = blocks influenza NS1 protein function | Potency, µM (highest dose often 46.1 µM) | AID 2326 | 270,000 tested, 0.4% active; calls by dose curve; also: actives are rising curves; nearly all actives have a fitted effect of over 50% in size
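Read-out: OD600 growth recovery of NS1-expressing budding yeast. Cells grown overnight at 30C in -URA glucose medium, washed, resuspended and diluted 1:100 in 2% galactose assay medium, pH 6.0. Same strain lacking NS1 served as positive control.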
Pf growth 96h = inhibits malaria parasite growth, 96 h; P. falciparum luciferase reporter growth, 96 h; Potency, µM (titrated, usually from 28.7 µM), actives largely listed as inhibitors; 320,000 tested, 6.9% active; AID 504834
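Delayed-death screen, second-generation endpoint: infected erythrocytes, 2% hematocrit, 0.05% parasitemia final; 96 hours at 37 C, 5% CO2; luciferase detection reagent; luminescence decrease equals reduced growth.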
AMA1 RON2 block = disrupts binding of P. falciparum AMA1 to RON2; AlphaScreen AMA1-biotinylated RON2 peptide binding; Potency, µM (top dose mostly 58.2 µM), actives largely listed as inhibitors; 360,000 tested, 0.2% active; AID 720542; also: nearly all actives have a fitted effect of over 45% in size
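AMA1 (3D7) with his tag at 25 nM final met compounds first, then biotinylated RON2 peptide at 25 nM; detection used donor plus acceptor beads, 10 µg/mL apiece, read by AlphaScreen after 30 min at room temperature.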
Hits are given with their value; [ ] = remark or other dose. Unless noted, calls follow the shape of the dose curve; as a rule, active = well fitted curve in the direction sought with a large enough effect; inconclusive = small, poorly fitted or top-dose-only effect, or another doubt; inactive = no such curve, though single readings can be large; an effect the other way counts as inactive or inconclusive.

Screening COc1ccc(C2c3c(ncn(CCN4CCOCC4)c3=N)Oc3ccc4ccccc4c32)cc1OC (stereo not given) returned Sm TGR inh inactive, Pf growth 48h 4.1µM, NS1 inh inactive, Pf growth 96h 0.59µM and AMA1 RON2 block inactive.
O=C(OCc1ccc(O)cc1)c1c(-c2ccsc2)oc2ccc(N3CCOCC3)cc12 was read as Sm TGR inh inactive, Pf growth 48h inconclusive, NS1 inh inactive, Pf growth 96h inconclusive and AMA1 RON2 block inactive.
`CCCNC(=O)Cn1c(=O)/c(=C/c2ccc(-c3cccc([N+](=O)[O-])c3)o2)s/c1=C\C(=O)C(C)(C)C` gave AMA1 RON2 block inactive.
Cn1c(=O)c2c(nc(NCCc3ccccc3)n2CC(=O)NCCc2ccccc2)n(C)c1=O was read as Sm TGR inh inactive, Pf growth 48h inactive, NS1 inh inconclusive, Pf growth 96h 13µM and AMA1 RON2 block inactive.
Screening CCOC(=O)c1cnc2cc(-c3ccc(OCC)cc3)nn2c1-c1ccccc1 returned Sm TGR inh inactive.
For Clc1ccc(-c2noc(CN3CCCCC3)n2)cc1 the results were NS1 inh inactive.
For COc1ccc(CN2CCC(CO)(Cc3ccccc3C(F)(F)F)CC2)c(F)c1 the results were Sm TGR inh inactive, Pf growth 48h 4.65µM, NS1 inh inactive, Pf growth 96h inconclusive and AMA1 RON2 block inactive.
Screening CC(C)(C)Nc1nc(N)nc(Cl)n1 returned Sm TGR inh inactive, Pf growth 48h inactive, NS1 inh inactive, Pf growth 96h inactive and AMA1 RON2 block inactive.
For Cc1onc(-c2c(F)cccc2Cl)c1C(=O)Oc1ccccc1 the results were AMA1 RON2 block inactive.
`O=C(NCc1cccnc1)C1CCCN(S(=O)(=O)c2ccc(Cl)cc2)C1` (stereo not given) gave Sm TGR inh inactive, Pf growth 48h inactive, NS1 inh inactive, Pf growth 96h inactive and AMA1 RON2 block inactive.
COc1cccc(NC(=O)c2ccc(NCCCN3CC(C)CC(C)C3)c([N+](=O)[O-])c2)c1 (stereo not given) was read as Sm TGR inh inactive, Pf growth 48h inconclusive, Pf growth 96h 3.7µM and AMA1 RON2 block inactive.
For COc1cccc(C2CC(c3cccs3)=NN2C(=O)c2ccco2)c1O (stereo not given) the results were Sm TGR inh inactive, Pf growth 48h inconclusive, NS1 inh inactive, Pf growth 96h inconclusive and AMA1 RON2 block inactive.
For O=C(CN1CCN(C(=O)c2cncn2-c2ccccc2)CC1)Nc1ccccc1Cl the results were Sm TGR inh inactive, Pf growth 48h inconclusive, Pf growth 96h 15µM and AMA1 RON2 block inactive[11.6 µM].
Screening CCOc1ccc(N2C(=O)CC(N3CCN(C(=O)c4ccco4)CC3)C2=O)cc1 (stereo not given) returned Sm TGR inh 44.7µM, Pf growth 48h inactive, NS1 inh inactive, Pf growth 96h inactive and AMA1 RON2 block inactive.
`CN(C)S(=O)(=O)c1cccc(C(=O)C2=C3SC=C(c4ccccc4)N3CC2)c1` gave Sm TGR inh 4.47µM, Pf growth 48h inactive, NS1 inh inactive, Pf growth 96h 3.29µM and AMA1 RON2 block inactive.
COc1ccc(CN(Cc2ccc(OC)cc2)S(=O)(=O)c2ccc(-n3cnnn3)c(C)c2)cc1 was read as Sm TGR inh inactive, Pf growth 48h inconclusive, NS1 inh inactive, Pf growth 96h 13.1µM and AMA1 RON2 block inactive.
COc1ccc(CCNC(=O)Nc2cccc([N+](=O)[O-])c2)cc1OC was read as Pf growth 48h inactive, NS1 inh inactive, Pf growth 96h inactive and AMA1 RON2 block inactive.
CCN(CC)CC(=O)N1c2ccccc2Oc2c(c(=O)n(C)c(=O)n2C)C1c1cccc([N+](=O)[O-])c1 (stereo not given) was read as Sm TGR inh inconclusive, Pf growth 48h 5.9µM, NS1 inh inactive, Pf growth 96h inconclusive and AMA1 RON2 block inactive.
`CCOc1ccc(C2c3c(oc4ccccc4c3=O)C(=O)N2CCCN2CCOCC2)cc1` (stereo not given) gave Sm TGR inh 35.5µM, Pf growth 48h inconclusive, NS1 inh inconclusive and AMA1 RON2 block inactive.
Screening Cc1onc(-c2ccccc2Cl)c1C(=O)NCCn1c(C)cc2ccccc21 returned Sm TGR inh inactive, Pf growth 48h 13.1µM, NS1 inh inconclusive, Pf growth 96h 10.4µM and AMA1 RON2 block inactive.
Screening O=C(Cc1ccc(F)cc1)Nc1ccc(Cl)cn1 returned Sm TGR inh inactive, Pf growth 48h inactive, NS1 inh inactive, Pf growth 96h inactive and AMA1 RON2 block inactive.
For O=C(CCCSc1ccccc1)Nc1cccc(CO)c1 the results were Sm TGR inh inactive, Pf growth 48h inactive, NS1 inh inactive, Pf growth 96h inactive and AMA1 RON2 block inactive.
Cc1c(NC(=O)c2cccc(NC(=O)Cc3ccccc3Cl)c2)c(=O)n(-c2ccccc2)n1C was read as AMA1 RON2 block inactive.
